Data taken from PubChem BioAssay AID1159580 (chemical genetic matrix, 2015).
About 2,000 (36%) of roughly 5,500 compounds were called active. Not shown: some 18% with an inconclusive outcome. No stated cut-off is given here; in the data, active means normalized growth mostly below about 0.91 (no sharp cut-off); inconclusive means no clear call, values can overlap the other calls; inactive means mostly above about 0.92. The list shows a part of the results.

Experiment: chemical genetic growth profiling, strain panel (AID 1159580);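 further: tested at 20 µM; growth read once vehicle control cultures reached saturation at 30 °C; 1 = growth at the plate median or of vehicle wells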
Conditions: S. cerevisiae deletion strains, growth OD

Measured: normalized growth

CCCc1nc(C)c2c(=O)[nH]c(-c3cc(S(=O)(=O)N4CCN(CC)CC4)ccc3OCC)nn12
inactive: locus YAL021C, strain ccr4, stronger effect = lower value 0.961 | locus YAL026C, strain drs2, stronger effect = lower value 0.944 | locus YAL030W, strain snc1, stronger effect = lower value 0.947 | locus YBL061C, strain skt5, stronger effect = lower value 0.979 | locus YBR009C, strain hhf1, stronger effect = lower value 0.975 | locus YBR023C, strain chs3, stronger effect = lower value 0.974 | locus YBR171W, strain sec66, stronger effect = lower value 0.967 | locus YBR231C, strain swc5, stronger effect = lower value 0.97 | locus YBR279W, strain paf1, stronger effect = lower value 0.981 | locus YCL011C, strain gbp2, stronger effect = lower value 0.974 | locus YCL016C, strain dcc1, stronger effect = lower value 0.974 | locus YCL061C, strain MRC1, stronger effect = lower value 0.952 | locus YCL069W, strain vba3, stronger effect = lower value 0.988 | locus YCR088W, strain abp1, stronger effect = lower value 0.98 | locus YDL005C, strain med2, stronger effect = lower value 0.98 | locus YDL040C, strain nat1, stronger effect = lower value 0.985 | locus YDR001C, strain nth1, stronger effect = lower value 0.964 | locus YDR069C, strain doa4, stronger effect = lower value 0.951 | locus YDR137W, strain rgp1, stronger effect = lower value 0.915 | locus YDR159W, strain sac3, stronger effect = lower value 0.93 | locus YDR195W, strain ref2 0.938 | locus YDR297W, strain sur2, stronger effect = lower value 0.984 | locus YDR334W, strain swr1, stronger effect = lower value 0.913 | locus YDR335W, strain msn5, stronger effect = lower value 0.97 | locus YDR392W, strain spt3, stronger effect = lower value 0.964 | locus YEL003W, strain gim4, stronger effect = lower value 0.969 | locus YEL037C, strain rad23, stronger effect = lower value 0.985 | locus YEL061C, strain CIN8 (second series), stronger effect = lower value 0.973 | locus YER015W, strain faa2, stronger effect = lower value 0.983 | locus YER016W, strain bim1, stronger effect = lower value 0.973 | locus YER111C, strain swi4, stronger effect = lower value 0.972 | locus YER155C, strain BEM2 (second series), stronger effect = lower value 0.945 | locus YFR010W, strain ubp6, stronger effect = lower value 0.943 | locus YGL167C, strain pmr1, stronger effect = lower value 0.957 | locus YGL173C, strain kem1, stronger effect = lower value 0.949 | locus YGL227W, strain vid30, stronger effect = lower value 0.965 | locus YGL240W, strain doc1, stronger effect = lower value 0.921 | locus YGL253W, strain hxk2, stronger effect = lower value 0.971 | locus YHR013C, strain ard1, stronger effect = lower value 0.931 | locus YHR027C, strain rpn1, stronger effect = lower value 0.942 | locus YHR030C, strain SLT2, stronger effect = lower value 1.08 | locus YHR079C, strain IRE1, stronger effect = lower value 1.07 | locus YHR142W, strain chs7, stronger effect = lower value 0.971 | locus YJL092W, strain hpr5, stronger effect = lower value 0.96 | locus YJL095W, strain BCK1 (second series), stronger effect = lower value 0.974 | locus YJL095W, strain BCK1, stronger effect = lower value 1.01 | locus YJL115W, strain asf1, stronger effect = lower value 0.943 | locus YJL129C, strain trk1, stronger effect = lower value 0.969 | locus YJL154C, strain vps35, stronger effect = lower value 0.97 | locus YJL164C, strain tpk1, stronger effect = lower value 0.948 | locus YJL166W, strain qcr8, stronger effect = lower value 0.969 | locus YJL187C, strain SWE1, stronger effect = lower value 0.972 | locus YJR066W, strain TOR1, stronger effect = lower value 0.979 | locus YKL160W, strain elf1, stronger effect = lower value 0.987 | locus YKR026C, strain gcn3, stronger effect = lower value 0.973 | locus YKR091W, strain srl3, stronger effect = lower value 0.977 | locus YLL001W, strain dnm1, stronger effect = lower value 0.973 | locus YLL026W, stronger effect = lower value 0.947 | locus YLL041C, strain sdh2, stronger effect = lower value 0.96 | locus YLR027C, strain aat2, stronger effect = lower value 0.953 | locus YLR113W, strain HOG1, stronger effect = lower value 0.997 | locus YLR221C, strain rsa3, stronger effect = lower value 0.978 | locus YLR258W, strain gsy2, stronger effect = lower value 0.983 | locus YLR262C, strain YPT6 (second series), stronger effect = lower value 0.979 | locus YLR320W, strain mms22, stronger effect = lower value 0.964 | locus YLR342W, strain FKS1, stronger effect = lower value 0.98 | locus YLR357W, strain rsc2, stronger effect = lower value 0.937 | locus YLR370C, strain arc18, stronger effect = lower value 0.966 | locus YLR384C, strain iki3, stronger effect = lower value 0.95 | locus YML120C, strain ndi1, stronger effect = lower value 0.981 | locus YMR058W, strain fet3, stronger effect = lower value 0.954 | locus YMR125W, strain sto1, stronger effect = lower value 0.969 | locus YMR129W, stronger effect = lower value 0.981 | locus YMR205C, strain PFK2, stronger effect = lower value 0.944 | locus YMR231W, strain pep5, stronger effect = lower value 0.978 | locus YNL071W, strain lat1, stronger effect = lower value 0.988 | locus YNL183C, strain NPR1, stronger effect = lower value 0.967 | locus YNL209W, strain ssb2, stronger effect = lower value 0.978 | locus YNL248C, strain rpa49, stronger effect = lower value 0.966 | locus YNL322C, strain KRE1 (second series), stronger effect = lower value 0.956 | locus YNR049C, strain mso1, stronger effect = lower value 0.967 | locus YOR001W, strain rrp6, stronger effect = lower value 0.956 | locus YOR070C, strain gyp1, stronger effect = lower value 0.983 | locus YOR080W, strain dia2, stronger effect = lower value 0.967 | locus YOR083W, strain WHI5, stronger effect = lower value 0.946 | locus YOR106W, strain vam3, stronger effect = lower value 0.955 | locus YOR231W, strain MKK1, stronger effect = lower value 1.05 | locus YOR265W, strain rbl2, stronger effect = lower value 0.98 | locus YOR270C, strain vph1, stronger effect = lower value 0.992 | locus YOR290C, strain snf2, stronger effect = lower value 0.938 | locus YPL051W, strain arl3, stronger effect = lower value 0.975 | locus YPL078C, strain atp4, stronger effect = lower value 0.97 | locus YPL106C, strain sse1, stronger effect = lower value 0.868 | locus YPL240C, strain hsp82, stronger effect = lower value 0.973 | locus YPL256C, strain CLN2, stronger effect = lower value 1.09
